PubChem BioAssay AID1851 (National Center for Advancing Translational Sciences (NCATS), 2009)
Where “and” joins values, the source holds several entries; their conditions need not be identical. Equal values may be shown once. Screen size: about 16,000 compounds; about 2,600 (16%) were called active. Roughly 20% stayed inconclusive and do not appear here. The sample holds actives, similar compounds and a random draw of the others, so the mix is not that of the screen. Calls come from the whole dose curve; as a rule, active = well fitted curve in the direction sought with a large enough effect; inconclusive = small, poorly fitted or top-dose-only effect, or effect the other way; inactive = no such curve, though single readings can be large or run the other way. Some compounds were tested as several samples or in several runs, with calls that do not always agree.

Biological target: Cytochrome P450 2D6 (Homo sapiens) (UniProt P10635)
Sequence (P10635 whole entry, looked up): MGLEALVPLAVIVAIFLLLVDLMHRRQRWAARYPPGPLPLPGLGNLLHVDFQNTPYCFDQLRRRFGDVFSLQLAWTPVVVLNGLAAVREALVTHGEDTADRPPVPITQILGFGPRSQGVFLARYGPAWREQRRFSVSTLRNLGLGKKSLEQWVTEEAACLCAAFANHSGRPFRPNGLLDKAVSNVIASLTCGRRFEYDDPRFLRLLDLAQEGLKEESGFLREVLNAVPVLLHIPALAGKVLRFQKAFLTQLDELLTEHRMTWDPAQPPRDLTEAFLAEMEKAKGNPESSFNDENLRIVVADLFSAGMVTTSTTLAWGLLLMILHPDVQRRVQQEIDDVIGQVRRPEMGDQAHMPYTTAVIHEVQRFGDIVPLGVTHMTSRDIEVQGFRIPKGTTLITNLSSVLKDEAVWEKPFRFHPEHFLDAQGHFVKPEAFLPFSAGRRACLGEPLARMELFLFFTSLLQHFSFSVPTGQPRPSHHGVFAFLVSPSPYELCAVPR
Test: Cytochrome panel assay with activity outcomes
Details: recombinant CYP, pro-luciferin dealkylation, luminescence, p450-cyp2d6; series mostly up to 57.1 µM
Description: The P450 gene superfamily is involved in the metabolism and clearance of xenobiotics. This assay used various human CYP P450 isozymes to measure the dealkylation of various pro-luciferin substrates to luciferin. The luciferin is then measured by luminescence after the addition of a luciferase detection reagent. Pro-luciferin substrate concentration in the assay was equal to its KM for its CYP P450 isozyme. Inhibitors and some substrates limit the production of luciferin, and decrease measured luminescence.
NCGC Assay Protocol Summary:
1, Reagent, 2 uL, Isozyme and Pro-Luciferin
2, Library compounds, 23 nl, 40 uM to 0.24 nM dilution series
3, Controls, 23 nl, Isozyme specific inhibitor
4, Reagent, 2 uL, NADPH regeneration solution
5, Incubation time, 60 min, Isozyme specific temperature
6, Reagent, 4ul, Detection reagent
7, Incubation time, 20 min, Isozyme specific temperature
8, Detection, 1 sec, ViewLux luminescent read
The luciferase-based P450-GloTM Screening Systems were obtained from Promega (Madison, WI) for CYP 1A2 (V9770), CYP 2C9 (V9790), CYP2 C19 (V9880), CYP 2D6 (V9890), and CYP 3A4 Luciferin-PPXE (V9910) and were adapted for 1,536-well microplates and an automated protocol. The control compounds furafylline for 1A2 (F124), sulfaphenazole for CYP 2C9 (S0758), ketoconazole for CYP 2C19 (K1003), quinidine for 2D6 (Q3625), and ketoconazole for 3A4 (K1003) were purchased from Sigma Aldrich (St. Louis, MO). Recombinant P450 enzymes were obtained from baculovirus constructs expressed in insect cells (BD/Gentest).
Medium-binding white solid Kalypsys plates used. Mixtures kept on ice. 1A2: 10 nM 1A2, 100 uM Luc-ME, 100 mM KPO4; 2C9: 10 nM 2C9, 100 uM Luc-H, 25 mM KPO4; 2C19: 5 nM 2C19, 10 uM Luc-H EGE, 50 mM KPO4; 2D6: 5 nM 2D6, 30 uM Luc-ME EGE, 100 mM KPO4; 3A4: 10 nM, 25 uM Luc-PPXE. All amounts are reflected in their final concentration, working concentration is 2x.
NADPH regeneration solution: 1.3 mM NADP+, 3.3 mM glucose-6-phosphate, 3.3 mM MgCl2, 0.4 U/mL glucose-6-phosphate dehydrogenase for all isozymes, 200 mM KPO4 for 3A4. Mixture prepared at RT but kept on ice during automated run.
RT incubation in auxilliary plate hotel for 1A2, 2D6, and 3A4; 37C for 2C9 and 2C19.
Keywords: P450, CYP1A2, CYP2C19, CYP2C9, CYP2D6, CYP3A4, Luciferase, MLSMR, MLSCN, NIH Roadmap, qHTS, NCGC
% is set by controls: 0 for no effect and ±100 for the full control effect.

Which AC50 does the source give for C/C(=N\OC(=O)NC(C)C)c1sc(-c2ccc(Cl)cc2)nc1C here?
Its AC50 is “inactive”.

How did the activity, negative = inhibition turn out when C[N+]1([O-])[C@@H]2CC[C@H]1CC(OC(=O)[C@@H](CO)c1ccccc1)C2 (stereo partly specified) was run?
The activity, negative = inhibition was 9.36% [at 25.6 µM] (inactive).

Which AC50 does the source give for C[C@]12N[C@H](Cc3ccccc31)c1ccccc12 here?
The AC50 was “inactive”.

Clc1ccc([C@@H](OCCN2CCCCC2)c2ccccc2)cc1 was tested. Which AC50 did it give?
The AC50 was 0.0158 µM (active).

Which AC50 does the source give for CC12CN3CC(C)(CN(C1)C31CCSCC1)C2=O here?
The AC50 was “inactive”.

How did the AC50 turn out when CN(C)[C@H]1C(=O)C(C(N)=O)=C(O)[C@]2(O)C(=O)C3=C(O)c4c(O)cccc4[C@@](C)(O)[C@H]3C[C@@H]12 was run?
The AC50 was “inactive”.

Which activity, negative = inhibition does the source give for Nc1nnnn1CCO here?
Its activity, negative = inhibition is 3.8% [at 11.4 µM] (inactive).

For O=C1CN=C(c2cccs2)c2c(sc3c2CCCC3)N1, which AC50 is on record?
The AC50 was 1 µM (active).

How did the AC50 turn out when CCCN(CCC)[C@@H]1CCc2ccc(O)cc2C1 was run?
The AC50 was 794 nM (active) and inactive.

For Cc1cccc(N2C(=O)NC(=O)/C(=C\c3cnn(-c4ccccc4)c3)C2=O)c1, which AC50 is on record?
Its AC50 is “inactive”.

For CNC[C@H](O)c1ccc(O)c(OC)c1, which AC50 is on record?
Its AC50 is “inactive”.

How did the AC50 turn out when Cc1cc(NC(=O)CCC(=O)N2CCC3(CC2)OCCO3)no1 was run?
Its AC50 is “inactive”.

With O=C(O)[C@@H]1C[C@H]1[C@@H](NP(=O)(c1ccccc1)c1ccccc1)c1ccccc1 as the molecule, how does the AC50 read?
The AC50 was “inactive”.

Which AC50 does the source give for COc1cc([C@@H](O)CN)ccc1O here?
The AC50 was “inactive”.

Oc1ccc2c3c1O[C@H]1c4[nH]c5ccccc5c4C[C@]4(O)[C@H](C2)N(CC2CC2)CC[C@@]314 was tested. Which AC50 did it give?
Its AC50 is 2.51 µM (active) and 631 nM (active).

Which AC50 does the source give for C[C@H](c1ccccc1)N1CCN([C@@H](C)c2ccccc2)CC1 here?
The AC50 was 0.0631 µM (active).

With N[C@H](CCCCCP(=O)(O)O)C(=O)O as the molecule, how does the AC50 read?
Its AC50 is “inactive”.

With CC[C@H](C)[C@@H]1O[C@]2(CC[C@@H]1C)C[C@H]1C[C@H](CC=C(C)[C@@H](O[C@@H]3C[C@H](OC)[C@H](O[C@@H]4C[C@H](OC)[C@H](O)[C@H](C)O4)[C@H](C)O3)[C@@H](C)C=CC=C3CO[C@@H]4[C@@H](O)C(C)=C[C@@H](C(=O)O1)[C@]34O)O2 as the molecule, how does the AC50 read?
The AC50 was “inactive”.

CN1[C@@H](C[C@@H](O)c2ccccc2)CCC[C@@H]1C[C@H](O)c1ccccc1 was tested. Which AC50 did it give?
Its AC50 is 0.631 µM (active).

With NN=C(N)N as the molecule, how does the AC50 read?
Its AC50 is “inactive”.

How did the AC50 turn out when N=C(N)SCc1ccc(Cl)c2ccccc12 (tested in a mixture with another compound) was run?
Its AC50 is 3.16 µM (active).

Which AC50 does the source give for CN[C@H](Cc1ccccc1)c1cccc(OC)c1O here?
The AC50 was 0.0398 µM (active).

NNC(=O)c1ccc(O)cc1 was tested. Which AC50 did it give?
The AC50 was “inactive”.

For COc1cc2c3cc1Oc1cc(ccc1O)C[C@@H]1c4c(cc(OC)c(O)c4Oc4cccc(c4)C[C@H]3N(C)CC2)CC[N+]1(C)C, which AC50 is on record?
Its AC50 is “inactive”.

Which AC50 does the source give for C=CCN1C[C@H](C)N([C@H](c2ccc(C(=O)N(CC)CC)cc2)c2cccc(O)c2)C[C@H]1C here?
The AC50 was “inactive”.

How did the AC50 turn out when CCc1ccccc1NC(=O)NC1CC2CCC(C1)N2Cc1cccs1 (stereo unspecified) was run?
The AC50 was 6.31 µM (active).

Which AC50 does the source give for COC(=O)[C@@]1(Cc2ccc(F)cc2)[C@H]2c3cc(C(=O)N(C)C)[nH]c3C[C@H]2CN1C(=O)c1ccccc1 here?
The AC50 was “inactive”.

Which AC50 does the source give for CCN1C[C@@]2(COC)CC[C@H](O)[C@@]34[C@@H]2C[C@@H]([C@@H]13)[C@]1(O)C[C@@H](OC)C2C[C@H]4[C@H]1[C@H]2OC(C)=O here?
Its AC50 is “inactive”.

CCN1CCN(Cc2cc(OC)c(OC)cc2[N+](=O)[O-])CC1 was tested. Which AC50 did it give?
The AC50 was 6.31 µM (active).

With O=P(O)(O)C(Cl)(Cl)P(=O)(O)O as the molecule, how does the AC50 read?
The AC50 was “inactive”.

With CN1C(=O)C(=Cc2ccc(N3CCCCC3)o2)C(=O)N(C)C1=S as the molecule, how does the AC50 read?
Its AC50 is “inactive”.

How did the AC50 turn out when O=C(Oc1ccccc1)N1CCC2(CCCN(C(c3ccccc3)c3ccccc3)C2)CC1 was run?
Its AC50 is “inactive”.

For CCCN(CCC)C1Cc2cc(OC)c(OC)cc2C1, which AC50 is on record?
Its AC50 is 25.1 µM (active) and inactive.

Which AC50 does the source give for CC(C)C12CN3CC(C(C)C)(CN(C1)C3c1cccnc1)C2=O (stereo unspecified) here?
The AC50 was “inactive”.

For NCCCC[C@H](N[C@@H](CCc1ccccc1)C(=O)O)C(=O)N1CCC[C@H]1C(=O)O, which AC50 is on record?
The AC50 was “inactive”.

How did the AC50 turn out when CC[C@@]1(c2ccc(N)cc2)CCC(=O)NC1=O was run?
Its AC50 is “inactive”.

COC(=O)[C@@H]1[C@@H](O)[C@@]2(O)c3c(OC)cc(OC)cc3O[C@@]2(c2ccc(OC)cc2)[C@H]1c1ccccc1 was tested. Which activity, negative = inhibition did it give?
Its activity, negative = inhibition is 18.2% [at 11.4 µM] (inactive).

Which AC50 does the source give for C[C@H]1CC[C@]2(OC1)O[C@@H]1C[C@@H]3[C@@H]4CC[C@H]5C[C@@H](O)CC[C@]5(C)[C@@H]4CC(=O)[C@@]3(C)[C@H]1[C@@H]2C here?
Its AC50 is “inactive”.

With Cn1c(=O)c2[nH]cnc2n(C)c1=O as the molecule, how does the activity, negative = inhibition read?
The activity, negative = inhibition was 2.65% [at 25.6 µM] (inactive).

O=C1C2CCN(CC2)C1(CO)CO was tested. Which AC50 did it give?
Its AC50 is “inactive”.

Which AC50 does the source give for CC1=C(O)C(=O)[C@H]2O[C@@H]2C1=O here?
The AC50 was “inactive”.

How did the AC50 turn out when CCCc1cc2c(n1Cc1cccc(Cl)c1)C(C)C1CN(C(=O)c3ccccc3)C(C)(C(=O)OC)C21 (stereo unspecified) was run?
The AC50 was 12.6 µM (active).

How did the AC50 turn out when CCN1C[C@]2(COC)CC[C@H](O)[C@@]34[C@@H]5C[C@H]6[C@@H](OC)[C@H]5[C@](O)(C[C@@H]6OC)[C@@](O)([C@@H](OC)[C@H]23)[C@@H]14 was run?
Its AC50 is “inactive”.

c1ccc2c(c1)OC[C@@H](C1=NCCN1)O2 was tested. Which AC50 did it give?
The AC50 was 0.631 µM (active).

Which activity, negative = inhibition does the source give for CS(=N)(=O)CC[C@H](N)P(=O)(O)O (stereo partly specified) here?
Its activity, negative = inhibition is -6.15% [at 11.4 µM] (inactive).

How did the AC50 turn out when CN1C2C=C3C(C#N)=C(N)C(C#N)(C#N)[C@H](c4c(F)cccc4F)[C@H]3C1CC2 (stereo partly specified) was run?
Its AC50 is “inactive”.

How did the activity, negative = inhibition turn out when COc1ccc(C(=O)O[C@H]2CC[C@@]3(C)[C@H]4CC[C@H]5[C@]3(C[C@]3(O)[C@H]6CN7C[C@H](C)CC[C@H]7[C@](C)(O)[C@]6(O)[C@H](O)C[C@]53O)O[C@]24O)cc1OC was run?
The activity, negative = inhibition was 13.4% [at 11.4 µM] (inactive).

Which AC50 does the source give for COCCCN1CCN(c2nnc3n2-c2sc(Br)cc2C(c2ccccc2Cl)=NC3)CC1 here?
Its AC50 is “inactive”.

With Cc1ccc(-c2nc3ccccc3c(=O)n2-c2ncccc2C)cc1 as the molecule, how does the AC50 read?
The AC50 was “inactive”.

For COC1=CC(=O)O[C@@H](/C=C\c2ccccc2)C1, which AC50 is on record?
The AC50 was “inactive”.

Which activity, negative = inhibition does the source give for NS(=O)(=O)c1cc([C@@]2(O)NC(=O)c3ccccc32)ccc1Cl here?
The activity, negative = inhibition was 4.03% [at 25.6 µM] (inactive).
